Assay outcomes: PubChem BioAssay, several laboratories
This is a sample that favours compounds with a hit; in the whole collection about 9.3% have one here.
Abs 340nm: absorbance at 340 nm; 65,000 tested, under 10 active; fold change at 10 µM; compound absorbance at 340 nm, fold over control;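 active = at 10 µM dose, initial 340 nm absorbance at least 2 fold that of control wells; inactive = change under 2 fold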;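 note: initial absorbance extrapolated from kinetic A340 decline of NADH oxidation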
NADH enzymes: inhibitors of enzymes used to reach an NAD/NADH endpoint. coupled PK/LDH NADH assays, four targets. IC50, µM (highest dose often 10 µM). hit rate 0.02% among 65,000;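 active = single-dose screening hits from any of four coupled enzyme assays that gave an IC50 when retested across doses; inconclusive = no clear call, values can overlap the other calls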;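 note: the DPM-DC format reads NADH fluorescence rather than 340 nm absorbance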
Htt clearance: compounds clearing mutant huntingtin protein. inhibition, % at 1.5 µM. hit rate 0.42% among 47,000. HeLa Exon1htt(103Q)mCFP, aggregate imaging; zero = plate's median compound well;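 active = inhibition of aggregate fluorescence above about 70%, also judged a hit by eye on the cell image, limit read from the data, passing the limit was not always enough; inconclusive = no rule stated for this call; inactive = not judged a hit on image review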;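 note: cells exposed to compound for three days before fixation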
Fluor 339 460: intrinsic fluorescence of library compounds, ex339/em460 – biochemical, MLSMR library, data from DPM-DC assay, artefact control, profiling panel. compound autofluorescence, ex339/em460 nm, NADH buffer; hits give high values; 1 = no-compound wells, NADH background. fluorescence fold increase at 10 µM. hit rate 5.5% among 65,000;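 active = at 10 µM, mean starting fluorescence two-fold or more over control wells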;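 note: signal is the first read of a kinetic run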
M1 agonist: agonists of M1 muscarinic receptor | CHO-M1 cells, Fluo-4 calcium fluorescence, agonist mode; hits give high values | B-score at 10 µM | hit rate 3% among 64,000;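 active = fluorescence rise, raw or as B-score row- and column-corrected plate score, outside the 99.7% band of its plate's samples, either direction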
M1 antagonist: blocks the rat M1 muscarinic receptor response to acetylcholine | CHO-M1 cells, Fluo-4 calcium, ACh EC80 antagonist mode; hits give low values | B-score at 10 µM | hit rate 3.4% among 64,000;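 active = calcium fluorescence response, raw or row-and-column corrected B-score, differing from the plate sample mean either way at a set confidence level, mostly lower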
M1 agonist conf: rat M1 muscarinic agonism, confirmation; fluorescence change (max-min) at 10 µM; CHO-M1 cells, Fluo-4 calcium fluorescence, agonist mode; actives lie on both sides; hit rate 19% among 1,700; shares compounds with M1 agonist;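 active = fluorescence change differs from the solvent-only DMSO control mean at a set confidence level in both duplicate runs; inconclusive = differs from solvent-only control mean in just one of two runs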;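 note: an EC20 dose of acetylcholine follows compound addition during the same imaging run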
M4 ag counter: activates rat M4 receptor in counter-screen for M1 agonists | shares compounds with M1 agonist | CHO M4/Gqi5 cells, Fluo-4 calcium fluorescence, agonist mode; actives lie on both sides | fluorescence change (max-min) at 10 µM | hit rate 9% among 1,700;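 active = fluorescence change differing from the plate's solvent-only control wells at 99.7% confidence in both duplicates, whether higher or lower; inconclusive = differs from solvent controls in only one of two duplicates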
Target sequence (P08485 whole entry, looked up): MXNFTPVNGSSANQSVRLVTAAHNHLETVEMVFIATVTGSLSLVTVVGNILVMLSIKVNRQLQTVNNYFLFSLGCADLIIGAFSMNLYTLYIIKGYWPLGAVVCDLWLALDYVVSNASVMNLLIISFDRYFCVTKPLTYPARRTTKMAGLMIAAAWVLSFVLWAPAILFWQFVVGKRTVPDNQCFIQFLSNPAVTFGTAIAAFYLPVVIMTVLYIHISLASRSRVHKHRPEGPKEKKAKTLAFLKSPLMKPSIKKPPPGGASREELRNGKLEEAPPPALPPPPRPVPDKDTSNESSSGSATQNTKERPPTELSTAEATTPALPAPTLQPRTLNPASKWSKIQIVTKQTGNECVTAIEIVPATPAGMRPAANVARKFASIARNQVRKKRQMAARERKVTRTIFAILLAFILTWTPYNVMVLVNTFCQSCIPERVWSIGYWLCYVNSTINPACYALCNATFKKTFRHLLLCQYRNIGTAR
Hits are given with their value; - = inactive; ? = inconclusive; . = no result given.

SMILES | Abs 340nm | NADH enzymes | Htt clearance | Fluor 339 460 | M1 agonist | M1 antagonist | M1 agonist conf | M4 ag counter
Cc1nc2sc(C(c3ccco3)N3CCC(Cc4ccccc4)CC3)c(O)n2n1 (configuration not stated) | - | - | . | - | - | - | . | .
COc1ccc(NC(=O)c2c(NC(=O)CNCc3ccco3)sc3c2CCC3)c(OC)c1 | - | - | - | - | - | - | . | .
O=c1c2ccccc2c(/C=N/n2cnnc2)c(O)n1-c1ccccc1 | - | - | - | - | 9 | - | 149 | 123
CC(C)N(C(=O)c1ccccc1-c1ccccc1)C(C)C | . | . | - | . | . | . | . | .
C=CCn1c(=O)/c(=C/c2ccc(C)o2)s/c1=C(/C#N)C(=O)c1ccccc1 | - | - | . | - | 12 | - | 86 | 275
O=C(c1ccco1)N1CCN(C(=O)C2CCCc3c2[nH]c2ccc(Cl)cc32)CC1 (configuration not stated) | - | - | . | - | - | - | . | .
C=CCc1ccccc1OCC(O)CN1CCN(C(=O)OCC)CC1 (configuration not stated) | - | - | . | - | 28 | - | 172 | -
COc1ccc(C(=O)NCCc2c[nH]c3ccccc23)cc1S(=O)(=O)N1CCOCC1 | - | - | - | - | - | - | . | .
Cc1cc(C)n2nc(SCC(=O)N(C)Cc3ccccc3)nc2n1 | - | - | . | - | 2.1 | - | - | ?
CC1CCc2c(sc(NC(=O)CSc3ncnc4c3cnn4-c3ccccc3Cl)c2C#N)C1 (configuration not stated) | . | . | - | . | . | . | . | .
Cc1noc(C(=O)Nc2sc3c(c2C#N)CCC3)c1Cl | - | - | . | - | -3.6 | - | - | -
Cc1cc(S(=O)(=O)NCCCN2CCOCC2)ccc1F | - | - | . | - | - | - | . | .
c1ccc(Oc2ccc(-n3cnnn3)cc2)cc1 | - | - | - | - | - | - | . | .
O=[n+]1c2c(n([O-])c3cc(F)c(N4CCCC4)cc31)CCCC2 | - | - | - | - | 188 | - | 593 | 561
CC(=O)c1c(C)[nH]c(C(=O)OCc2nnc(-c3ccccc3)o2)c1C | - | - | - | - | 2.8 | - | ? | -70
C=CCc1ccccc1OCC(O)CN1CCN(Cc2ccc3c(c2)OCO3)CC1 (configuration not stated) | - | - | - | - | 6.9 | -5.4 | - | -
CC(C)(C)OC(=O)N[C@@H](Cc1ccccc1)c1nnc(S(=O)(=O)Cc2ccccc2)o1 | - | - | . | - | 21 | - | - | -
CCOC(=O)N1CCN(CC(O)COc2ccccc2C(C)C)CC1 (configuration not stated) | - | - | - | - | 13 | - | 65 | -
O=c1[nH]c2cc3c(cc2cc1CN(Cc1nnnn1CC1CCCO1)C1CCCCC1)OCO3 (configuration not stated) | - | - | . | - | 3.6 | - | 93 | ?
COc1cc2nc(NCC3CCCO3)n3nc(-c4cccnc4)nc3c2cc1OC (configuration not stated) | - | - | - | - | 2.9 | -3.9 | ? | -
Cc1cc(N2CCN(c3nc4ccccc4s3)CC2)n2ncnc2n1 | - | - | - | - | 3.6 | - | - | ?
COc1ccc2c(c1)CCc1c(C(=O)Nc3ccn(Cc4ccc(C)cc4)n3)noc1-2 | - | - | - | - | - | - | . | .
O=C(O)c1cc(O)c2c(c1)C(=O)c1cccc(O)c1C2=O | - | - | . | - | 67 | - | 189 | ?
O=C(Cc1cccc2ccccc12)N1CCCc2ccccc21 | . | . | - | . | . | . | . | .
Cc1ccc(-c2csc(/C(C#N)=C(\O)CN3CCN(C(=O)c4ccco4)CC3)n2)cc1 | - | - | . | - | - | - | . | .
SMILES | Abs 340nm | NADH enzymes | Htt clearance | Fluor 339 460 | M1 agonist | M1 antagonist | M1 agonist conf | M4 ag counter
CCN(CC)c1nc2ccccc2nc1C(C#N)C(=O)NCCc1ccccc1 (configuration not stated) | - | - | . | - | 219 | - | 2068 | 1724
COc1ccc(N2CCN(CCNC(=O)CCS(=O)(=O)c3cccc4nsnc34)CC2)cc1 | - | - | . | - | - | - | . | .
CC(=O)NCCn1c(SCc2ccccc2F)nc2ccccc2c1=O | - | - | - | - | - | - | . | .
COCc1cc(C)nc2sc(C(=O)OC)c(N)c12 | - | - | - | - | 4.4 | - | - | -
Cc1cc(-n2c(C)cc(C(=O)CSc3ncnc4ccccc34)c2C)no1 | - | - | . | - | 7 | - | - | ?
O=C(NCCc1ccccc1)c1cnn2c(C(F)F)cc(C3CC3)nc12 | - | - | . | - | - | - | . | .
CCCCOP(=O)(OCCCC)C1(NS(=O)(=O)c2ccccc2)C=CC(=O)c2ccccc21 (configuration not stated) | . | . | - | . | . | . | . | .
COc1cc(NC(=O)c2cc(OC)c(OC)c(OC)c2)c(OC)cc1NC(=O)CN1CCCCC1 | - | - | . | - | 3.9 | - | ? | -
COc1ccc(S(=O)(=O)Cc2ccc(C(=O)N3CCN(c4cccc(C)c4)C(C)C3)o2)cc1 (configuration not stated) | - | - | . | - | 3.4 | - | ? | -
CCN1C(=O)/C(=c2/s/c(=C3\SC(C)=C(C)N3CC)c(=O)n2CC)N(c2ccccc2)C1=S | . | . | - | . | . | . | . | .
CCOC(=O)C1CCN(C(=O)CCc2c(C)nc3cc(-c4ccccc4)nn3c2C)CC1 | . | . | - | . | . | . | . | .
COc1cccc(C(=O)N(Cc2ccc(N(C)C)cc2)C2CCS(=O)(=O)C2)c1 (configuration not stated) | - | - | . | - | - | - | . | .
N=c1c2c3c(sc2ncn1CCN1CCOCC1)CCCCC3 | - | - | . | - | - | - | . | .
CC1CC(=O)c2cnc(Nc3cccc(C(F)(F)F)c3)nc2C1 (configuration not stated) | - | - | - | - | 3 | - | - | -
COc1ccc(NC(=O)CC(C)C)c(OC)c1 | . | . | - | . | . | . | . | .
COc1ccc(NC(=O)Nc2ccc3c(c2)N(C)C(=O)CS3)cc1OC | - | - | . | - | 3.1 | - | ? | -
O=C(Nc1nc(-c2cc3ccccc3oc2=O)cs1)c1ccco1 | - | - | . | 2.1 | 1.6 | - | - | -
COCCn1c(C)cc(C(=O)COc2nc3ccccc3nc2C)c1C | - | - | . | - | 5.2 | - | - | -
COCCn1c(-c2cc(OC)c(OC)c(OC)c2)nc2oc3ccccc3c(=O)c2c1=O | - | - | . | - | - | - | . | .
